Results published in PubChem BioAssay (NCATS).
Where “and” joins values, the source holds several entries; their conditions need not be identical. Equal values may be shown once. Results filed as inconclusive are left out. Calls of active or inactive are those of the source. Unless noted, calls come from the whole dose curve.

Experiments:
[1] = biological target: Cytochrome P450 3A4 (Homo sapiens) (UniProt P08684); assay: qHTS Assay for Inhibitors and Substrates of Cytochrome P450 3A4 (AID 884; active = well fitted curve in the direction sought with a large enough effect; an effect the other way counts as inactive or inconclusive; note: % is set by controls: 0 for no effect and ±100 for the full control effect; nearly all actives have a fitted effect of over 50% in size)
Cytochrome P450 3A4 (Homo sapiens), sequence (P08684 whole entry, looked up): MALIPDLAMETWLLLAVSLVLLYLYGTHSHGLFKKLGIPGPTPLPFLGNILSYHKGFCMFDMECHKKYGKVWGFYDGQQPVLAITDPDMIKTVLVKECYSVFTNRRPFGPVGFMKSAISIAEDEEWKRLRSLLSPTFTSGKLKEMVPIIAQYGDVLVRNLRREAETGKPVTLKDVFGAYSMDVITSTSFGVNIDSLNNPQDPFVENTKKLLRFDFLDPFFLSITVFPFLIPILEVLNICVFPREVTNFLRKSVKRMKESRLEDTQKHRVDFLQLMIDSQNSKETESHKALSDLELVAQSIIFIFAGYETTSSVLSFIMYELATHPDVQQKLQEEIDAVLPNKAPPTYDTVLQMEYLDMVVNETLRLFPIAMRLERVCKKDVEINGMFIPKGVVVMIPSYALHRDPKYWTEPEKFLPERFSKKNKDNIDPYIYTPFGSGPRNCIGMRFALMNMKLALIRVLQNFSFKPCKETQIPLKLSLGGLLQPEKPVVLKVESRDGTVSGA
Procedure, shortened: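 Luminescent readout of luciferin produced by CYP3A4 (20 nM) dealkylation of Luciferin-PPXE, 25 uM (its KM). NADPH-driven reaction ran 60 min at RT after 10 min compound preincubation; data scaled to 57 uM ketoconazole as 100% inhibition.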

[2] = Confirmation and Secondary Assay for Modulators of Hemoglobin Beta Chain Splicing at IVS2 654 locus (AID 910; active = well fitted curve in the direction sought with a large enough effect; an effect the other way counts as inactive or inconclusive;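 note: HeLa cells stably carrying EGFP split by mutant beta-globin IVS2-654 intron; % of control where 0% means no effect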)
Procedure, shortened: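 HeLa cells stably expressing EGFP interrupted by β-globin IVS2-654 intron, seeded overnight in Opti-MEM/2% FCS, then treated 2 days at 37 °C. Restored splicing read as total peak GFP intensity per well by laser scanning cytometry (488 nm excitation, 500–520 nm emission); 500 nM antisense PNA as control.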

[3] = Confirmation and Secondary Assay for Modulators of Hemoglobin Beta Chain Splicing at IVS2 705 locus (AID 930; active = well fitted curve in the direction sought with a large enough effect; an effect the other way counts as inactive or inconclusive;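 note: HeLa cells stably expressing the EGFP-705 splicing reporter; GFP fluorescence per well restored by corrected splicing of the IVS2-705 intron in EGFP; % of control where 0% means no effect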)
Procedure, shortened: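 Assay measures total GFP intensity per well in HeLa EGFP-705 cells after 2 days with compound; mis-splicing normally truncates EGFP, so fluorescence indicates corrected splicing.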

[4] = qHTS Assay for Lipid Storage Modulators (AID 1519); details: Drosophila S3 cells, BODIPY lipid droplet/cell ratio, laser cytometry, cells loaded with oleic acid
Procedure, shortened: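 Cells seeded at 5,000 per well were treated with compounds over a concentration series and loaded with oleic acid (400 uM, as added). Lipid droplet fluorescence (488 nm excitation, 500-530 nm channel) was read by laser-scanning cytometry and normalized to 20 uM Triacsin C.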

[5] = biological target: DNA dC->dU-editing enzyme APOBEC-3G (Homo sapiens) (UniProt Q9HC16); assay: qHTS for inhibitors of Vif-A3G interactions: Validation (AID 588379; active = well fitted curve in the direction sought with a large enough effect; an effect the other way counts as inactive or inconclusive; note: 0% is about no effect)
DNA dC->dU-editing enzyme APOBEC-3G (Homo sapiens), sequence (Q9HC16 whole entry, looked up): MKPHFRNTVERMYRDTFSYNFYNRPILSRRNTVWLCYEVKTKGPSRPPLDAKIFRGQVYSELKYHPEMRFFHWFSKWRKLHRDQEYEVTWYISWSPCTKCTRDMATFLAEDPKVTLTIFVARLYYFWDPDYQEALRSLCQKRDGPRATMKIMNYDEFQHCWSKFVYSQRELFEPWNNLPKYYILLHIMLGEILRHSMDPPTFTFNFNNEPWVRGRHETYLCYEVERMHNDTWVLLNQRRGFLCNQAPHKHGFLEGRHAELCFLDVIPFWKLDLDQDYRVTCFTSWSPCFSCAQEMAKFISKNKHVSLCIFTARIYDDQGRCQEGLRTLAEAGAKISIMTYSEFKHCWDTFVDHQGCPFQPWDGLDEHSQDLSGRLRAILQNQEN
Procedure, shortened: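 Yellow fluorescence (Ex 488, Em 500-530) of Vif-coexpressing HeLa A3G-eYFP cells, scanned by Acumen cytometer, reports blocked A3G degradation. Cells plated at 700/well overnight at 37 deg C before compound addition, then a further overnight compound incubation at 37 deg C.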

[6] = biological target: Mitogen-activated protein kinase 10 (Mus musculus) (UniProt Q61831); assay: JNK3 AlphaScreen Assay (AID 530; active = well fitted curve in either direction with a large enough effect, not every such curve was filed as active;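 note: kinase came from lysate of stimulated human HepG2 cells; signal reports phosphorylation of biotinylated GST-cJun 1-79 at Ser73 with 10 µM ATP; % is set by controls: 0 for no effect and ±100 for the full control effect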)
Procedure, shortened: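 Activity was read by AlphaScreen after JNK3-containing HepG2 lysate (cytokine pre-activated) phosphorylated biotinylated GST-cJun with 10 uM ATP at room temperature. Phospho-Ser73 cJun antibody with Protein-A acceptor beads provided detection.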

[7] = biological target: Cytochrome P450 3A4 (Homo sapiens) (UniProt P08684); assay: qHTS Assay for Activators of Cytochrome P450 3A4 (AID 885; active = well fitted curve in the direction sought with a large enough effect; an effect the other way counts as inactive or inconclusive; note: nearly all actives have a fitted effect of over 65% in size)
Procedure, shortened: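 Activators are scored by enhanced luminescence from CYP3A4 conversion of luciferin-PPXE (25uM, equal to KM) to luciferin, after 60 min at RT with an NADPH-regenerating system.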

[8] = biological target: Estrogen receptor (Homo sapiens) (UniProt P03372); assay: qHTS assay for small molecule agonists of estrogen receptor alpha signaling (AID 588514); note: potency is the fitted concentration of half-maximal effect; nearly all actives have a fitted effect of over 70% in size
Estrogen receptor (Homo sapiens), sequence (P03372 whole entry, looked up): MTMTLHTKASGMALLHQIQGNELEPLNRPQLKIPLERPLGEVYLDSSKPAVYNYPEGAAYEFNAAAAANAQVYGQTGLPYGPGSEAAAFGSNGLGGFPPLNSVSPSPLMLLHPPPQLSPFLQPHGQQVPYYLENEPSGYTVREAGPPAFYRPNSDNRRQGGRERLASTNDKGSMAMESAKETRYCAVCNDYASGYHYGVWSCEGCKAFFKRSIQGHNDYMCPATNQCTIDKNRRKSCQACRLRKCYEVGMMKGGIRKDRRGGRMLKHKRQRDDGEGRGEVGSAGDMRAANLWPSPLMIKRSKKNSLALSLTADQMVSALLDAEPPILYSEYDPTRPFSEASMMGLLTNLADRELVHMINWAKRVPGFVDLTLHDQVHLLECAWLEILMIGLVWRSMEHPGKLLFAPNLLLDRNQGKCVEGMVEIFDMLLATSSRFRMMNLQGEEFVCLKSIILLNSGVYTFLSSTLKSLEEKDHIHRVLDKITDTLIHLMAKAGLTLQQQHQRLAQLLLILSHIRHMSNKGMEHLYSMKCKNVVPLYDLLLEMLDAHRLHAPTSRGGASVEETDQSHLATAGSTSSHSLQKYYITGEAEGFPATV
Procedure, shortened: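 Efficacy is expressed against 20 nM 17-beta-estradiol (100%) and DMSO basal (0%); EC50 from Hill equation. Assay: beta-lactamase reporter in ER-alpha-UAS-bla HEK 293 cells, 18 h compound incubation, CCF4 detection.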

[9] = biological target: Peroxisome proliferator-activated receptor delta (Homo sapiens) (UniProt Q03181); assay: qHTS assay for small molecule agonists of peroxisome proliferator-activated receptor delta signaling (AID 588534);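 note: 0% = DMSO basal wells and 100% = positive control agonist at 10 µM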
Peroxisome proliferator-activated receptor delta (Homo sapiens), sequence (Q03181 whole entry, looked up): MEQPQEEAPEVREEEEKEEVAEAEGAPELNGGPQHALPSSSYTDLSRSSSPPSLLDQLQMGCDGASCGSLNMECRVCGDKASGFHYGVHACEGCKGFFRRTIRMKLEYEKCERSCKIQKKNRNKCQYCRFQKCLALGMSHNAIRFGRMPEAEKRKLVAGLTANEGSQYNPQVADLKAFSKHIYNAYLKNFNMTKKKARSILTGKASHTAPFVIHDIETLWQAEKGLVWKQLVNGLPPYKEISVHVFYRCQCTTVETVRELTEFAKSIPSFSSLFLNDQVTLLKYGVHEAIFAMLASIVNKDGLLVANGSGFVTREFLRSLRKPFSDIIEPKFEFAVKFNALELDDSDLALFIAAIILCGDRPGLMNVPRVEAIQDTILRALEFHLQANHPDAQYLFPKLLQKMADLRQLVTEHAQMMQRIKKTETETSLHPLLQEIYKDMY
Procedure, shortened: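 Agonist-mode qHTS; reporter cells, 5 hrs 37 C pre-incubation; compound titration, 18 hrs 37 C; CCF4 dye, 2 hrs RT; fluorescence read. EC50/efficacy via Hill fit.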

[10] = qHTS assay for small molecule antagonists of peroxisome proliferator-activated receptor delta signaling (AID 588535; active = well fitted inhibition curve with a large enough effect in the signal ratio, with a control signal flat, not every such curve was filed as active; the % refers to the signal ratio;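 for max response: cells co-treated with a PPAR-delta agonist as stimulator during compound exposure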); details: HEK293T PPARd-UAS-bla, beta-lactamase FRET ratio, 18 h; 460 nm channel
Procedure, shortened: (§1)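 Fluorescence from CCF4-loaded GeneBLAzer PPAR-delta-UAS-bla HEK293T cells (2 hrs RT loading) quantified reporter inhibition after an 18 hr, 37 C compound exposure across a titration.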

[11] = biological target: Peroxisome proliferator-activated receptor delta (Homo sapiens) (UniProt Q03181); assay: as above
Procedure, shortened: as §1

[12] = biological target: Peroxisome proliferator-activated receptor gamma (Homo sapiens) (UniProt P37231); assay: qHTS assay for small molecule agonists of peroxisome proliferator-activated receptor gamma signaling (AID 588536; active = well fitted curve in the direction sought with a large enough effect in the signal ratio, with a control signal flat, not every such curve was filed as active; the % refers to the signal ratio;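 note: 0% = DMSO basal wells and 100% = rosiglitazone at 2 µM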)
Peroxisome proliferator-activated receptor gamma (Homo sapiens), sequence (P37231 whole entry, looked up): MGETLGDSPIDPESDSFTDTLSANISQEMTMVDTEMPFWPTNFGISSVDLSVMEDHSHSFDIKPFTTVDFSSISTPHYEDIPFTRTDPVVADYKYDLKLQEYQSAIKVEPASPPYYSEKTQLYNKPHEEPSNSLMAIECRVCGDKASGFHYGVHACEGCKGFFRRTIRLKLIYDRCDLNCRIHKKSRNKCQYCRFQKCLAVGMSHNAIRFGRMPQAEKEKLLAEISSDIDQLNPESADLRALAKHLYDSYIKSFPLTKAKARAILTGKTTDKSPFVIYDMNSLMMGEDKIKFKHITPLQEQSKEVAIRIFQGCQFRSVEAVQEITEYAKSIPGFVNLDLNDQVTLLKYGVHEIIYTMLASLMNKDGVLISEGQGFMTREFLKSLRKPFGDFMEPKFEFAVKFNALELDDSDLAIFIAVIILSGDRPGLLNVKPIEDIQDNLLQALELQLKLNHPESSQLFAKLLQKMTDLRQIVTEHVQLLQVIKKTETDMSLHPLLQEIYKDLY
Procedure, shortened: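 Beta-lactamase reporter read-out: CCF4 fluorescence (ex 405, em 460/530 nm) after 2 h at RT. HEK293 GeneBLAzer cells were treated for 16 h at 37 C. Hill fits gave EC50 and efficacy versus 2 uM rosiglitazone (100%) and DMSO (0%).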

[13] = biological target: Peroxisome proliferator-activated receptor gamma (Homo sapiens) (UniProt P37231); assay: qHTS assay for small molecule antagonists of peroxisome proliferator-activated receptor gamma signaling (AID 588537; active = well fitted inhibition curve with a large enough effect in the signal ratio, with a control signal flat, not every such curve was filed as active; the % refers to the signal ratio;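 note: reporter cells co-stimulated with 50 nM rosiglitazone agonist during compound treatment; % of control where 0% means no effect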)
Procedure, shortened: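 Fluorescence at 460 and 530 nm (405 nm excitation) reported beta-lactamase cleavage of CCF4 after 2 h room-temperature loading. HEK293 reporter cells in 1% charcoal/dextran-treated FBS had received compound and rosiglitazone for 16 h.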

[14] = biological target: Vitamin D3 receptor (Homo sapiens) (UniProt P11473); assay: qHTS assay for small molecule antagonists of vitamin D receptor signaling (AID 588541);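 note: receptor activated by calcitriol during compound treatment; % is set by controls: 0 for no effect and ±100 for the full control effect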
Vitamin D3 receptor (Homo sapiens), sequence (P11473 whole entry, looked up): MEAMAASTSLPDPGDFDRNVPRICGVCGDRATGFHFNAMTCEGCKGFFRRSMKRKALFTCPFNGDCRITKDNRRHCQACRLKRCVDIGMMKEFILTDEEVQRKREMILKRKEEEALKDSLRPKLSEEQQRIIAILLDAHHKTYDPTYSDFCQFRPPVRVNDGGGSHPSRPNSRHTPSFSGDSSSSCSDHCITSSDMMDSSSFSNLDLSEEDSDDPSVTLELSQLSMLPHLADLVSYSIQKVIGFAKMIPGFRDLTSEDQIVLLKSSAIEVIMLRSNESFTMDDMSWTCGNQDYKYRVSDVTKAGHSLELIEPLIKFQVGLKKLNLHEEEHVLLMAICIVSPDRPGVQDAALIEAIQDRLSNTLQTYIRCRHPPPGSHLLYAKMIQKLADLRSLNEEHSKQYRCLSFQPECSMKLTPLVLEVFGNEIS
Procedure, shortened: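 VDR-UAS-bla HEK293T cells in 2% charcoal-stripped FBS were stimulated with 1-alpha,25-dihydroxyvitamin D3 (3 nM final) plus compound for 16 h at 37 C. The beta-lactamase CCF4 readout was normalized to 50 nM agonist and DMSO, and Hill fits gave IC50.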

[15] = biological target: Vitamin D3 receptor (Homo sapiens) (UniProt P11473); assay: qHTS assay for small molecule agonists of vitamin D receptor signaling (AID 588543);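 note: 0% = DMSO basal and 100% = reference agonist control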
Procedure, shortened: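 Agonist-mode beta-lactamase reporter: HEK293T VDR-UAS-bla cells in charcoal-stripped 2% FBS, compound series 16 h 37 C, CCF4 2 h RT. EC50 from Hill fit, scaled against DMSO and 50 nM calcitriol control.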

[16] = qHTS assay for small molecule agonists of retinoid X receptor alpha signaling (AID 588544); details: HEK293T RXRa-UAS-bla, beta-lactamase reporter, 18 h; 530 nm emission;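 for activation: 0% = DMSO basal wells and 100% = reference agonist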
[17] = biological target: Retinoic acid receptor RXR-alpha (Homo sapiens) (UniProt P19793); assay: as above
Retinoic acid receptor RXR-alpha (Homo sapiens), sequence (P19793 whole entry, looked up): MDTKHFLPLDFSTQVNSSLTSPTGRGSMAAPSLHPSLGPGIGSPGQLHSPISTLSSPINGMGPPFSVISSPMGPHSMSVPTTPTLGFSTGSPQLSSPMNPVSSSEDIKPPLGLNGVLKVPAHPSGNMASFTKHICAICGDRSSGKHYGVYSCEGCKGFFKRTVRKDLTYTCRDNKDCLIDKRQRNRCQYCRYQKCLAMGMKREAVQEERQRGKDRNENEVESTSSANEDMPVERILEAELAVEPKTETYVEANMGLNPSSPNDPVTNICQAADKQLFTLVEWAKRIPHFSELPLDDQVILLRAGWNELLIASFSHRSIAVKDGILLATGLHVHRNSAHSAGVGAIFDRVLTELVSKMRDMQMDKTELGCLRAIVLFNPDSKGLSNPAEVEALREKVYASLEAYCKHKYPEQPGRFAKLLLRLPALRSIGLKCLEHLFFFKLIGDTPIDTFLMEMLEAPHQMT

[18] = biological target: Thyroid hormone receptor beta (Homo sapiens) (UniProt P10828); assay: qHTS assay for small molecule agonists of thyroid hormone receptor beta signaling (AID 588545)
Thyroid hormone receptor beta (Homo sapiens), sequence (P10828 whole entry, looked up): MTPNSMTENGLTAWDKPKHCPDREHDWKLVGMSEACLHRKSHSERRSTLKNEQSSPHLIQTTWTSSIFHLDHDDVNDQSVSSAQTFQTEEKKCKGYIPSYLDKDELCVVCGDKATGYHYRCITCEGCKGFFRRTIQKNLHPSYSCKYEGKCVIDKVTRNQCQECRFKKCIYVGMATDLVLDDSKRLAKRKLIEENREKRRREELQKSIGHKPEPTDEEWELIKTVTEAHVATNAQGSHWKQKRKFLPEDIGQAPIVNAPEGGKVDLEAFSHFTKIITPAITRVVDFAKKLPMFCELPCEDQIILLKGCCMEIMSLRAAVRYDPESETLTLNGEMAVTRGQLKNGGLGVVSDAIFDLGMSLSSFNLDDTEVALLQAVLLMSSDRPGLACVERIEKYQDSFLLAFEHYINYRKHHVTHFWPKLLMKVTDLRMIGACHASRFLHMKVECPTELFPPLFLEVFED
Procedure, shortened: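 In this cell-based screen, titrated compounds act on HEK 293 cells held in medium with 2% charcoal/dextran FBS, NEAA and pyruvate for 18 hrs at 37 C. Responses are expressed relative to T3 (10 nM) as 100% and basal DMSO as 0%.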

[19] = qHTS assay for small molecule antagonists of retinoid X receptor alpha signaling (AID 588546; active = well fitted inhibition curve with a large enough effect in the signal ratio, with a control signal flat, not every such curve was filed as active; the % refers to the signal ratio;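 note: cells stimulated with 9-cis-retinoic acid as agonist; % is set by controls: 0 for no effect and ±100 for the full control effect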); details: HEK293T RXRa-UAS-bla, beta-lactamase ratio, antagonist mode; measured here: W530 green channel, cytotoxicity proxy
Procedure, shortened: (§2)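 Beta-lactamase reporter inhibition, read as CCF4 fluorescence ratio (ex 405, em 460/530 nm) after 2 h at RT. HEK293T UAS-bla cells, 2500/well, were stimulated with 9-cis-RA at 500 or 100 nM final alongside test compound for 18 h at 37 C.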

[20] = biological target: Retinoic acid receptor RXR-alpha (Homo sapiens) (UniProt P19793); assay: as above; details: HEK293T RXRa-UAS-bla, beta-lactamase ratio, antagonist mode
Procedure, shortened: as §2

[21] = biological target: Thyroid hormone receptor beta (Homo sapiens) (UniProt P10828); assay: qHTS assay for small molecule antagonists of thyroid hormone receptor beta signaling (AID 588547; active = well fitted inhibition curve with a large enough effect in the signal ratio, with a control signal flat, not every such curve was filed as active; the % refers to the signal ratio;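 note: cells stimulated with 0.4 nM T3 agonist during compound exposure; % is set by controls: 0 for no effect and ±100 for the full control effect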); details: TR-UAS-bla HEK293, beta-lactamase ratio, antagonist mode, 18 h
Procedure, shortened: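 TR-UAS-bla GripTite HEK293 cells in 2% charcoal/dextran FBS medium; compounds 0.59 nM to 92 uM with T3 at 0.4nM final, 18 h at 37 C. Beta-lactamase read by CCF4 fluorescence (460/530 nm); Hill fits gave IC50 and efficacy.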

[22] = qHTS assay for small molecule agonists of the antioxidant response element (ARE) signaling pathway (AID 651741; active = well fitted activation curve with a large enough effect in the signal ratio; the % refers to the signal ratio; note: % of control where 0% means no effect)
Procedure, shortened: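 Stably integrated ARE-beta-lactamase reporter HepG2 cells; 16 h compound incubation, 37 C; LiveBLAzer FRET substrate 2 h at room temperature; fluorescence intensity.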

[23] = qHTS assay for small molecule activators of the p53 signaling pathway (AID 651743; active = well fitted activation curve with a large enough effect in the signal ratio, not every such curve was filed as active; the % refers to the signal ratio; note: % of control where 0% means no effect); details: HCT-116 p53RE-bla, beta-lactamase FRET ratio, 16 h; activation: stronger effect = higher value
Procedure, shortened: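 Following 16 hours of compound exposure at 37 C, HCT-116 cells bearing the p53RE-bla reporter were loaded with LiveBLAzer B/G FRET substrate for 2 hours at room temperature and fluorescence intensity was recorded.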

[24] = qHTS assay for small molecule activators of the nuclear factor-kappa B (NF-kB) signaling pathway (AID 651749; active = well fitted activation curve with a large enough effect in the signal ratio; the % refers to the signal ratio; note: % of control where 0% means no effect); details: NF-kB-bla ME-180 cells, beta-lactamase FRET ratio, 16 h; activation: stronger effect = higher value
Procedure, shortened: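 In this qHTS format, compounds acting as activators increase NF-kB-driven beta-lactamase in ME-180 cells, measured as disrupted FRET after 16 hr exposure at 37C and 5% CO2.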

[25] = qHTS assay for environmental chemicals that activate the Aryl hydrocarbon Receptor (AhR) signaling pathway (AID 651777; active = well fitted curve in the direction sought with a large enough effect; an effect the other way counts as inactive or inconclusive; note: % of control where 0% means no effect; nearly all actives have a fitted effect of over 15% in size); details: 1A2-DRE human hepatoma cells, luciferase, 24 h; activation: stronger effect = higher value
Procedure, shortened: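 Stable CYP1A2 promoter/DRE-luciferase human hepatoma line treated 24 hr; One-Glo luminescence, 30 min RT.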

[26] = qHTS assay for small molecule agonists of the antioxidant response element (ARE) signaling pathway measured by Nrf2-dependant transcriptional activity (AID 720636; active = well fitted curve in the direction sought with a large enough effect in the repeat runs; an effect the other way counts as inactive or inconclusive;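 note: HepG2 cells with an ARE-driven luciferase reporter; % of control where 0% means no effect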)
Procedure, shortened: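 Reporter gene assay, HepG2 ARE-luc: 16 hr compound, 37 C, 5% CO2; read-out luciferase luminescence.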

[27] = qHTS assay for small molecule agonists of the antioxidant response element (ARE) signaling pathway measured by Nrf2-dependant transcriptional activity - cell viability counter screen (AID 720653; active = well fitted curve in the direction sought with a large enough effect in the repeat runs; an effect the other way counts as inactive or inconclusive; note: % is set by controls: 0 for no effect and ±100 for the full control effect); details: ARE-bla HepG2 viability, CellTiter-Glo ATP luminescence, 16 h; stronger effect = lower value
Procedure, shortened: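 ARE-bla HepG2 cells treated with compounds for 16 h at 37C; this counter screen measures viability as intracellular ATP by CellTiter-Glo luminescence after 30 min at room temperature.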

[28] = qHTS assay for cell viability of HEK293 cells (AID 743288; active = well fitted curve in the direction sought with a large enough effect; an effect the other way counts as inactive or inconclusive; note: % is set by controls: 0 for no effect and ±100 for the full control effect; nearly all actives have a fitted effect of over 50% in size); details: ATP luminescence (CellTiter-Glo), 18 h; max response: stronger effect = lower value
Procedure, shortened: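 Readout is luciferase-coupled ATP content (CellTiter-Glo luminescence, 30 min room temperature) as a measure of metabolically competent cells. Parental HEK293 cells were plated 5 h or more before compound addition, then treated 18 h at 37 C.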

[29] = measured here: cell count channel max response
[30] = measured here: lipid channel max response

Structure (SMILES): COc1cc2c(cc1OC)C(C)NCC2 (stereo not drawn)
- Potency [1]: inactive
- Potency [2]: inactive
- Potency [3]: inactive
- activity change, negative = inhibition ([4]; at 57.5 µM (top of the series)): 4.92% (inactive)
- max response [4, 29]: 20%
- max response [4, 30]: 26%
- outcome [5]: inactive

Structure (SMILES): C[C@@H]1O[C@H](O[C@H]2C[C@@H](O)[C@@]3(CO)[C@H]4[C@@H](O)C[C@]5(C)[C@@H](C6=CC(=O)OC6)CC[C@]5(O)[C@H]4CC[C@]3(O)C2)[C@@H](O)[C@H](O)[C@@H]1O
- outcome [6]: inactive
- activity change, negative = inhibition ([4]; at 25.7 µM (top of the series)): -0.396% (inactive)
- max response [4, 29]: -4.59%
- max response [4, 30]: -4.25%

Structure (SMILES): CC(C)(C)C(=O)C(Oc1ccc(Cl)cc1)n1cncn1 (stereo not drawn)
- Potency [7]: inactive
- Potency [2]: inactive
- Potency [3]: inactive
- activity change, negative = inhibition ([4]; at 57.5 µM (top of the series)): 7.2% (inactive)
- max response [4, 29]: 5.9%
- max response [4, 30]: 16.7%
- Potency [8]: 39.8 µM (active)
- outcome [9]: inactive
- max response [10]: -36.1% and 32.9%
- Potency [11]: inactive
- outcome [12]: inactive
- Potency [13]: inactive
- outcome [14]: inactive
- outcome [15]: inactive
- max response [16]: 16% and -16.7%
- Potency [17]: inactive
- outcome [18]: inactive
- max response [19]: 2.99% and 5.39%
- max response [20]: 0.375% (inactive) and -49.7% (inactive)
- activity change % (negative = inhibition) [21]: -2.73% (inactive) and -13.2% (inactive)
- Potency [22]: inactive
- activation [23]: -0.546% (inactive) and 1.4% (inactive)
- activation [24]: -2.3% (inactive) and -1.59% (inactive)
- activation [25]: 6% (inactive)
- outcome [26]: inactive
- max response [27]: 5.28% (inactive) and -3.18% (inactive)
- max response [28]: -10.8% (inactive) and -21.2% (inactive)
